Drawing on PubChem BioAssay (NCI), this text covers growth for nine compounds.

Assay in all cases: NCI-60 one-dose screen, 48 h (100 = growth as untreated, 0 = no growth, -100 = all killed)
Common to all, as to conditions: 10 µM unless noted

Test [1] deals with SR leukemia.
For test [2], the system named is RPMI-8226 leukemia.
Test [3] deals with OVCAR-8 ovarian.
In test [4] the test system is OVCAR-5 ovarian.
Test [5] has as its system OVCAR-4 ovarian.
For test [6], the system named is SK-OV-3 ovarian.
Test [7] deals with IGROV1 ovarian.
The test system of test [8] is OVCAR-3 ovarian.
Test [9] deals with HS 578T breast.
The test system of test [10] is NCI/ADR-RES ovarian.
Test [11] has as its system T-47D breast.
Test [12] deals with BT-549 breast.
The subject of test [13] is MDA-MB-435 melanoma.
In test [14] the test system is SW-620 colon.
The test system of test [15] is MCF7 breast.
The test system of test [16] is HCT-116 colon.
Test [17] has as its system HCC-2998 colon.
Test [18] has as its system KM12 colon.

This is part of a sample that, as a whole, favours compounds with a hit. Of some 83,000 tested, about 20% had one in any assay.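 The endpoint reported here, percent growth, reads 100 for growth as untreated, 0 for no net growth and -100 for all cells dead.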 Unmarked numbers belong to inactive results. Activity calls are given as the source filed them. Rule for the calls: active = growth percent below 10; inactive = the rest.

On to `NS(=O)(=O)c1ccc(Nc2nc(N/N=C/c3ccc(Cl)cc3)nc(Nc3ccccc3)n2)cc1`, for which the growth in test [1] is 19%; in test [2] it was 54.7%; in test [3], 67.9%; in test [4], 83.4%; in [5] it was 83.6%; in test [6] it was 104%. In addition, the growth in test [7] is 66.8%; in [8], 70.4%; in test [9], 64.7%; in [10] it was 97.5%; in test [11], 44.8%; in test [12], 74.9%. For the same compound, the growth in test [13] was 57.7%; in test [14], 101%; in [15] it was 38.7%; in test [16] it was 44.3%; in [17], 76.4%; in test [18], 63.3%.
Turning to `O=C(CSc1nnc(-c2ccc3nc(-c4ccccc4)[nH]c3c2)o1)Nc1ccc(C(=O)/C=C/c2ccccc2)cc1`, the growth in [1] is 111%; in test [2], 94.3%; in [3] it was 100%; in test [4] it was 118%; in test [5], 100%; in [6], 109%. In addition, the growth in [7] is 95.8%; in test [8] it was 116%; in test [9], 103%; in test [10], 105%; in test [11], 98.6%; in test [12] it was 96.8%. The growth in test [13] is 101%; in test [14] it was 116%; in test [15], 87.6%; in [16] it was 97%; in [17], 106%; in [18], 110%.
For the compound `COc1ccc2c(c1)c(CC(=O)[Se]CC#N)c(C)n2C(=O)c1ccc(Cl)cc1`, the growth is 3.49% (active) in test [1]; 20.5% in [2]; 6.34% (active) in test [3]; -13.6% (active) in [4]; 27.7% in test [5]; 34% in test [6]. The growth in test [7] was -14.3% (active); in test [8], 13.9%; in [9] it was 28.3%; in [10], -13.8% (active); in test [11], 22.4%; in [12], 75.9%. Further, the growth was 26.5% in [13]; -32.7% (active) in test [14]; 17.3% in test [15]; -46.7% (active) in [16]; -4.68% (active) in test [17]; -5.24% (active) in test [18].
Regarding `O=C(Cn1cc[n+](CC(=O)c2ccc(-c3ccccc3)cc2)c1)Nc1cccc2cccnc12`, the growth in test [1] is 53.9%; in test [2], 33.5%; in test [3], 76.6%; in [4] it was 90.6%; in test [5] it was 32.9%; in [6], 80%. In addition, the growth in [7] is 27.3%; in [8] it was 50.1%; in [9], 75.8%; in test [10] it was 97.9%; in test [11] it was 40.4%; in test [12], 57.4%. In addition, the growth is 79.3% in test [13]; 85% in test [14]; 51.4% in [15]; 72.4% in test [16]; 51.7% in test [17]; 31.6% in [18].
Regarding `CCOc1ccccc1NC1=C(Cl)C(=O)c2nc(C)ccc2C1=O`, the growth in [1] was -12.8% (active); in [2], -35.1% (active); in test [3], 0.93% (active); in test [4], 40.8%; in test [5], -92% (active); in test [6], 85.3%. For the same compound, the growth in [7] was -57.5% (active); in [8], -98.9% (active); in [9] it was 1.05% (active); in [10], -9.58% (active); in test [11], -40% (active); in test [12], 44.4%. For the same compound, the growth was -85.7% (active) in test [13]; -66.7% (active) in test [14]; -59.7% (active) in test [15]; -79.4% (active) in test [16]; 20.3% in test [17]; 60.8% in test [18].
`O=S(=O)(NCCCNc1nccc(-c2[nH]c(-c3ccccc3)nc2-c2ccc(Cl)c(O)c2)n1)c1cccc(F)c1`: the growth was 39.4% in [1]; 41.1% in test [2]; 50.1% in test [3]; 85.4% in test [4]; 71.8% in test [5]; 105% in test [6]. Besides, the growth in test [7] is 57.9%; in [8] it was 60.3%; in test [9], 96.2%; in [10], 73.2%; in test [11], 49.9%; in test [12], 59.7%. For the same compound, the growth was 21.5% in test [13]; 92.5% in test [14]; 55.3% in test [15]; 35.4% in test [16]; 101% in test [17]; 60.5% in [18].
For the compound `COc1ccc(/C=N/NC2=NC3C(S2)N(C)C(=O)N3C)cc1` (configuration not stated), the growth in test [1] is 6.64% (active); in test [2], 10.5%; in [3] it was 35.6%; in [4] it was 50.4%; in test [5], 75.6%; in test [6] it was 28%. The growth in test [7] was 40.9%; in test [8] it was -17.1% (active); in test [9], 0.337% (active); in test [10], 30.7%; in [11] it was 26.7%; in test [12], 66%. In addition, the growth in test [13] is -56.4% (active); in test [14], 16.1%; in test [15], 15.4%; in [16] it was 33.5%; in test [17], 67%; in test [18] it was 20.8%.
`O=C(Nc1nc2ccc([N+](=O)[O-])cc2s1)Nc1ccccc1Br`: the growth is 23.2% in test [1]; 6.15% (active) in test [2]; 51.4% in test [3]; 84.4% in test [4]; 12.2% in test [5]; 63.6% in test [6]. Moreover, the growth in test [7] is 47.3%; in [8] it was 25.9%; in [9], 47.1%; in test [10] it was 52.1%; in [11], 33.8%; in test [12], 71.7%. The growth in test [13] is 38.2%; in test [14], 39.2%; in test [15], 24.8%; in test [16], 18.1%; in test [17], 37.8%; in test [18], 15.1%.
Regarding `C#Cc1nc(C(C)=O)cs1`, the growth in test [1] is 99.6%; in test [2], 92.5%; in test [3] it was 105%; in test [4] it was 107%; in [5], 105%; in test [6], 93%. Further, the growth in test [7] was 101%; in [8], 112%; in test [9], 104%; in test [10], 103%; in [11], 101%; in test [12] it was 98.5%. The growth is 104% in test [13]; 107% in [14]; 90.8% in test [15]; 95% in test [16]; 114% in [17]; 94.7% in test [18].
